Assay results taken from PubChem BioAssay (EPA / NIEHS).
Records with an inconclusive call do not appear. Active and inactive are the calls of the source. Rule for the calls: active = hit-call score of the fitted dose curve at least 0.9, where 1 is the maximum; inconclusive = response in the unintended direction; inactive = score below 0.9.

Tests used:
[1] = biological target: Peroxisome proliferator-activated receptor gamma (Homo sapiens) (UniProt P37231); test: NVS_NR_hPPARg: NovaScreen (NVS) Nuclear Receptor Binding Assay for human Peroxisome Proliferator-activated Receptor gamma (PPARg) (AID 2283370)
Sequence of Peroxisome proliferator-activated receptor gamma (Homo sapiens) (P37231 whole entry, looked up): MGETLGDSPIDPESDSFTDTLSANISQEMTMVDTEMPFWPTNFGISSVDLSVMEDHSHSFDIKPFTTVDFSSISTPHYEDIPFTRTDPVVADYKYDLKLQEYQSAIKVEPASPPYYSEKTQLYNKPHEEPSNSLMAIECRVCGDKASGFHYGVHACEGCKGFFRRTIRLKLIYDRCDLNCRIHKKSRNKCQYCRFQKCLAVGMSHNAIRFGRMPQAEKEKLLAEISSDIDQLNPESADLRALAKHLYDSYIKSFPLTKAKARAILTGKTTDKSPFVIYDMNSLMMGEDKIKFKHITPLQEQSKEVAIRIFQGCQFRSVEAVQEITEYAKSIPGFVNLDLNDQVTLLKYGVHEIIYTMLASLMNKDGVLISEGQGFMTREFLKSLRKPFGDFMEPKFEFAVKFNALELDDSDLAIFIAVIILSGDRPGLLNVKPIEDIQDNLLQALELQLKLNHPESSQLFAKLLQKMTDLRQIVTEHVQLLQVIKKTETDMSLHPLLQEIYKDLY
How it was run: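 Cell-free binding to extracted PPARg protein, read by fluorescence polarization 2 h after dosing; loss of signal relative to DMSO baseline marks displacement. Primary screen in duplicate at 25 uM, actives retested in concentration series.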

[2] = biological target: Estrogen receptor beta (Homo sapiens) (UniProt Q92731); test: OT_ER_ERbERb_1440: Odyssey Thera (OT) 24-hour HEK293T Protein-Complementation Assay for Estrogen Receptor-beta/-beta Homodimer (AID 2283380);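 note: scored as signal increase over DMSO baseline for both agonists and antagonists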
Sequence of Estrogen receptor beta (Homo sapiens) (Q92731 whole entry, looked up, the tested form may be a part): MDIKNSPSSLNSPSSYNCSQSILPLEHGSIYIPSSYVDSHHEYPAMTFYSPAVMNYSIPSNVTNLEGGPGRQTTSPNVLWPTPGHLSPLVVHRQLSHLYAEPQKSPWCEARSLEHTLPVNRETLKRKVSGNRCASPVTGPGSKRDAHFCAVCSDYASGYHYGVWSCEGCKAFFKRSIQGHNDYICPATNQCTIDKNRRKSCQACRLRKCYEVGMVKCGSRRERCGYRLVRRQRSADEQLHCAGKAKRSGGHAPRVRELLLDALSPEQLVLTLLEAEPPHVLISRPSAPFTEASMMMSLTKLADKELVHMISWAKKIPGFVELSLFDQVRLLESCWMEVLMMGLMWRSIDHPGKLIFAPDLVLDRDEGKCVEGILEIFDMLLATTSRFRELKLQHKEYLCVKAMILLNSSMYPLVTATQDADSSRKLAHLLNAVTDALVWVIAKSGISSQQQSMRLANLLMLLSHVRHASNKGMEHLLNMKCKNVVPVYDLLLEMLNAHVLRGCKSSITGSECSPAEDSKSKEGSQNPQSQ
How it was run: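 HEK293T cells stably expressing ER beta LBD (aa 310-547) homodimer fragment-complementation reporter, dosed 24 h. Cells formaldehyde-fixed, Draq5-stained; gain in nuclear (agonist) or nuclear plus cytoplasmic (antagonist) fluorescence versus DMSO read by laser scanning cytometry.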

[3] = biological target: human Norepinephrine Transporter (NET), SLC6A2 (gene 6530) (UniProt P23975); test: NVS_TR_hNET: NovaScreen (NVS) Transporter Assay for human Norepinephrine Transporter (NET) (AID 2283377);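 note: cell-free membrane protein extracted from CHO cells expressing human NET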;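 for AC50: displacement of radioligand from human NET seen as loss of scintillation signal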
Sequence of human Norepinephrine Transporter (NET), SLC6A2 (gene 6530) (P23975 whole entry, looked up): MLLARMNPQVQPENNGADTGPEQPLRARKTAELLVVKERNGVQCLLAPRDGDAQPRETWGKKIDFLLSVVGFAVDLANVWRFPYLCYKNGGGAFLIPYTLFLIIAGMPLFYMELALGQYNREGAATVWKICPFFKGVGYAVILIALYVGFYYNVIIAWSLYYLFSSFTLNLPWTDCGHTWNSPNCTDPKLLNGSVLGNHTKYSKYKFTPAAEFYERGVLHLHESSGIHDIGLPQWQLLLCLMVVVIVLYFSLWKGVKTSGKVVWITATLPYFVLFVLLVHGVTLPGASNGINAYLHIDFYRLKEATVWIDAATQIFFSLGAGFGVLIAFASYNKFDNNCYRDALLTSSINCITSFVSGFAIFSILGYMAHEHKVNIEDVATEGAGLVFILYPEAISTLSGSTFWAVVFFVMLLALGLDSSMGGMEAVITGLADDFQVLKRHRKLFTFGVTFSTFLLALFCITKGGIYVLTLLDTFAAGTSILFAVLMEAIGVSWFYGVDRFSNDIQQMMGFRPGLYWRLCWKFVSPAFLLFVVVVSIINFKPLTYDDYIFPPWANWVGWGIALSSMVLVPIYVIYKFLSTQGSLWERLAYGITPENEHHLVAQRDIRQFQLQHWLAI
How it was run: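 CHO cell extracts expressing the transporter; tritiated or iodinated tracer displaced competitively; filtration plus scintillation readout at 1 h. Single-point duplicates at 25 uM, concentration series for follow-up; activity = signal drop relative to DMSO.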

[4] = biological target: human Dopamine Transporter (DAT), SLC6A3 (gene 6531) (UniProt Q01959); test: NVS_TR_hDAT: NovaScreen (NVS) Transporter Assay for human Dopamine Transporter (DAT) (AID 2283374);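 note: activity means loss of bound radioligand signal relative to DMSO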
Sequence of human Dopamine Transporter (DAT), SLC6A3 (gene 6531) (Q01959 whole entry, looked up): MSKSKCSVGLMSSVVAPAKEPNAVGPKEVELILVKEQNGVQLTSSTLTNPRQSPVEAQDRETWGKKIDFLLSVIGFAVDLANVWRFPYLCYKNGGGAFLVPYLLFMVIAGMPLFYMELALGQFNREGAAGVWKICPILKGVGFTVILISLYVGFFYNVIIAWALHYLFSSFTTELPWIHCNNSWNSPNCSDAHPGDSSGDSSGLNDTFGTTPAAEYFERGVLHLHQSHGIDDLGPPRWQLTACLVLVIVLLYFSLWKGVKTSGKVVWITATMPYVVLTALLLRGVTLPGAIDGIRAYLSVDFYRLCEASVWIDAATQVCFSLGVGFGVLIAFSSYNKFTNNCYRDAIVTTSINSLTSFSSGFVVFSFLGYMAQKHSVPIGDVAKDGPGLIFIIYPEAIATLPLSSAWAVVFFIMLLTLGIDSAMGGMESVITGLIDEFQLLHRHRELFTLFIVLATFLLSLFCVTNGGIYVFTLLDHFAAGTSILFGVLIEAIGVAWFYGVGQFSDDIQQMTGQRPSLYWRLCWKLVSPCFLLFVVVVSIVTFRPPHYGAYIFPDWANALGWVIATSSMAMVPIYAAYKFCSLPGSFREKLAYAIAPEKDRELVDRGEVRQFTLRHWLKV
How it was run: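 hDAT membranes + tritiated/iodinated radioligand, competitive displacement; 1 h; filter scintillation readout. Single conc 25 uM (duplicate), then conc-response for actives. DMSO = negative control.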

[5] = biological target: Agonist Androgen Response Element (ARE), AR (gene 367) (UniProt P10275); test: OT_AR_ARELUC_AG_1440: Odyssey Thera (OT) 24-hour CHO-K1 Luciferase Assay for Agonist Androgen Response Element (ARE) (AID 2283379)
Sequence of Agonist Androgen Response Element (ARE), AR (gene 367) (P10275 whole entry, looked up): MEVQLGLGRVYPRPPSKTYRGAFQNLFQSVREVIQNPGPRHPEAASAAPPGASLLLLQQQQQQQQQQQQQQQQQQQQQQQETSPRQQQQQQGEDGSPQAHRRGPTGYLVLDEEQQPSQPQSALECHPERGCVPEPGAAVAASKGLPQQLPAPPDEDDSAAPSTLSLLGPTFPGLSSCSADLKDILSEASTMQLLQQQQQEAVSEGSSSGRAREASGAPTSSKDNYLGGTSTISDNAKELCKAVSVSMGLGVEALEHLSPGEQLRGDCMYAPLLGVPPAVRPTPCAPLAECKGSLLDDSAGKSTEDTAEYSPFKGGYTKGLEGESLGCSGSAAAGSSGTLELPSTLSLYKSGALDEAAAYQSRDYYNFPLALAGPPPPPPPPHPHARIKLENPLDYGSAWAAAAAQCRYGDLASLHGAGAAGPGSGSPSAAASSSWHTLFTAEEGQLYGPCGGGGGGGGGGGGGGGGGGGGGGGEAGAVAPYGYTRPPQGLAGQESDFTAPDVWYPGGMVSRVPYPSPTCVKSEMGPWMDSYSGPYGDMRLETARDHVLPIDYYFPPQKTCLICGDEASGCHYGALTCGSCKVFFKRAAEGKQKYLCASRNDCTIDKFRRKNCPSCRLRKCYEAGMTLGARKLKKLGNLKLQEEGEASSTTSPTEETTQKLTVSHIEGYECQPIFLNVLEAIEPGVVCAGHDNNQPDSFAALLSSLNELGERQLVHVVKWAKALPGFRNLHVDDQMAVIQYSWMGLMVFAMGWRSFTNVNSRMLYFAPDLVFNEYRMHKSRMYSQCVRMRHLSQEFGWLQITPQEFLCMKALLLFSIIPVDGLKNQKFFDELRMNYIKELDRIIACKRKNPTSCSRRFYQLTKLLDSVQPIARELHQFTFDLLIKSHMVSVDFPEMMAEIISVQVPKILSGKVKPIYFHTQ
How it was run: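 Gain-of-signal reporter endpoint: cells (CHO-K1, hamster) are treated 24 h, luciferin/ATP reagent added, and luminescence compared with DMSO baseline.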

[6] = biological target: rat Serotonin Transporter (SERT), Slc6a4 (gene 25553) (UniProt P31652); test: NVS_TR_rSERT: NovaScreen (NVS) Transporter Assay for rat Serotonin Transporter (SERT) (AID 2283375)
Sequence of rat Serotonin Transporter (SERT), Slc6a4 (gene 25553) (P31652 whole entry, looked up): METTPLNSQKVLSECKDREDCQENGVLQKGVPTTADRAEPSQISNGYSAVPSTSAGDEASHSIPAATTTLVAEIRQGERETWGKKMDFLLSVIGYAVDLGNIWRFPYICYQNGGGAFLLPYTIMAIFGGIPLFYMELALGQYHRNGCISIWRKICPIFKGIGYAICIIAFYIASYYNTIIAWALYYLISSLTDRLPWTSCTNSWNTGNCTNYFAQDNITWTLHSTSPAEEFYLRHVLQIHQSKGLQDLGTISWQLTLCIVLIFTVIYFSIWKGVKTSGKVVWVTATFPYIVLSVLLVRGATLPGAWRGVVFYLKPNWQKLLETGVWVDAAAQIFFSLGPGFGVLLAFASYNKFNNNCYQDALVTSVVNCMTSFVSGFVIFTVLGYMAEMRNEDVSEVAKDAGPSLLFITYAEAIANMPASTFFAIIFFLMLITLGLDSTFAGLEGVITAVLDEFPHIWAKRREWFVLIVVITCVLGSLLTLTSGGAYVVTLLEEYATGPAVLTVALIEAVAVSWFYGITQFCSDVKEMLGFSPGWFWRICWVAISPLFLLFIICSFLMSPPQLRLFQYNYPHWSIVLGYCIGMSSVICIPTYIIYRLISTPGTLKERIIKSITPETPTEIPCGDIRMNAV
How it was run: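 Rat forebrain membranes were incubated with test chemical for 1 hour; radioligand binding to SERT was measured by filter-based scintillation counting. Primary screen ran in duplicate at 25 uM, with actives followed up in concentration series; DMSO served as negative control.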

[7] = test system: guinea pig Dopamine Transporter (DAT), gene 100714898; test: NVS_TR_gDAT: NovaScreen (NVS) Transporter Assay for guinea pig Dopamine Transporter (DAT) (AID 2283369);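 note: active compounds lower bound radioligand signal relative to DMSO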
How it was run: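 Guinea pig striatal membranes; radioligand displacement measured by filter-based scintillation counting 2 h after dosing. Initial duplicate screen at 25 uM, then concentration-response up to 50 uM for hits; loss of signal versus DMSO baseline.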

[8] = test system: rat Norepinephrine Transporter (NET), gene 83511; test: NVS_TR_rNET: NovaScreen (NVS) Transporter Assay for rat Norepinephrine Transporter (NET) (AID 2283373)
How it was run: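 Competitive radioligand displacement at the rat NET using forebrain membrane preparations, 1 h incubation, filter-based scintillation readout. Primary testing in duplicate at a single 25 uM concentration; confirmed actives retested across concentrations.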

[9] = biological target: mouse Estrogen Receptor alpha (Era), Esr1 (gene 13982) (UniProt P19785); test: NVS_NR_mERa: NovaScreen (NVS) Nuclear Receptor Binding Assay for mouse Estrogen Receptor alpha (Era) (AID 2283378);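 note: hit means loss of bound radioligand signal relative to DMSO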
Sequence of mouse Estrogen Receptor alpha (Era), Esr1 (gene 13982) (P19785 whole entry, looked up): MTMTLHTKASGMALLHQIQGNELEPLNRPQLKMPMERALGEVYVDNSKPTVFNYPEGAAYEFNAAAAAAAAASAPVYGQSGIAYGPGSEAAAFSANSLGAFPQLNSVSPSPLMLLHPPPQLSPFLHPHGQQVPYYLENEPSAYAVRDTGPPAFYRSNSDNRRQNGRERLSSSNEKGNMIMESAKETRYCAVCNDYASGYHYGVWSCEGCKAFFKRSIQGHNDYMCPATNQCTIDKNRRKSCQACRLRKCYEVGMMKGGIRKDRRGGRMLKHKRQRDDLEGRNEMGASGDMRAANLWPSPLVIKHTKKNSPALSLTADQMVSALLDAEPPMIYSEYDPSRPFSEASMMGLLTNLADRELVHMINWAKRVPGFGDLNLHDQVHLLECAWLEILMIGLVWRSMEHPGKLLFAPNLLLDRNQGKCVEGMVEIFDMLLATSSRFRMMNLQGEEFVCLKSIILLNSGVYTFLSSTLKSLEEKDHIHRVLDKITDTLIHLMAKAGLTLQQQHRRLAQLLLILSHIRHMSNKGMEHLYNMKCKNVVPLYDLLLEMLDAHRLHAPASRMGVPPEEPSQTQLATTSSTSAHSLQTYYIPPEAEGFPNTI
How it was run: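 Cell-free radioligand binding with extracted mouse Era protein; competitive displacement of radiolabelled ligand, read by filter-based scintillation counting 18 hours after dosing. Loss of signal versus DMSO baseline taken as binding; single screening concentration 25 uM, actives followed in concentration series.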

Structure (SMILES): CCN(C(=O)c1cc(C)cc(OC[C@H](C)Nc2ccncc2)c1)C(C)C
- outcome [1]: inactive
- outcome [2]: inactive

Structure (SMILES): Cn1c(=O)cc(Oc2ccc(F)cc2F)c2cnc(NCC(C)(C)O)nc21
- AC50 [1]: 32.4 µM (active)
- AC50 [3]: 4.35 µM (active)
- outcome [2]: inactive

Structure (SMILES): Oc1ccc2c(c1)-c1ccccc1C2
- outcome [1]: inactive
- AC50 [4]: 10.9 µM (active)
- AC50 [3]: 9.7 µM (active)
- outcome [5]: inactive
- AC50 [2]: 11 µM (active)

Structure (SMILES): COc1ccc(/C=C/S(=O)(=O)NC(=O)c2ccc(C)cc2Cl)cc1
- AC50 [1]: 41.3 µM (active)
- outcome [2]: inactive

Structure (SMILES): CCCCCCc1ccc(O)cc1O
- AC50 [1]: 25 µM (active)
- AC50 [4]: 10 µM (active)
- outcome [6]: inactive
- AC50 [3]: 12.8 µM (active)
- outcome [5]: inactive

Structure (SMILES): COc1cccc(-c2ccc(/C=C\CN3CCCCCC3)cc2Cl)c1
- AC50 [7]: 14.5 µM (active)
- outcome [1]: inactive
- AC50 [8]: 9.83 µM (active)
- AC50 [4]: 5.87 µM (active)
- outcome [6]: inactive
- AC50 [3]: 2.67 µM (active)
- outcome [9]: inactive
- outcome [2]: inactive

Structure (SMILES): O=C(O)c1cccc(N(Cc2cccnc2)c2ccc(OC(F)F)c(OC(F)F)c2)c1
- AC50 [1]: 25 µM (active)
- outcome [5]: inactive
- outcome [2]: inactive

Structure (SMILES): CCn1nc(Cc2ccccc2)cc1C1CCN(C[C@H]2C[C@H](N(C)[C@@H](C(=O)O)C(C)C)C[C@@H]2c2cccc(F)c2)CC1
- AC50 [7]: 13.8 µM (active)
- AC50 [4]: 9.06 µM (active)
- AC50 [3]: 11 µM (active)
- outcome [2]: inactive

Structure (SMILES): COc1ccc2sc(C(=O)Nc3nnn[nH]3)c(OC(C)C)c2c1
- AC50 [1]: 5.14 µM (active)
- outcome [3]: inactive
- outcome [2]: inactive

Structure (SMILES): O=C(OC[C@H]1O[C@@H](OC(=O)c2cc(O)c(O)c(OC(=O)c3cc(O)c(O)c(O)c3)c2)[C@H](OC(=O)c2cc(O)c(O)c(OC(=O)c3cc(O)c(O)c(O)c3)c2)[C@@H](OC(=O)c2cc(O)c(O)c(OC(=O)c3cc(O)c(O)c(O)c3)c2)[C@@H]1OC(=O)c1cc(O)c(O)c(OC(=O)c2cc(O)c(O)c(O)c2)c1)c1cc(O)c(O)c(OC(=O)c2cc(O)c(O)c(O)c2)c1
- outcome [7]: inactive
- AC50 [4]: 2.65 µM (active)
